This is a sample that favours compounds with a hit; in the whole collection about 7.3% have one here.
SMN2 splice up: qHTS Assay for Enhancers of SMN2 Splice Variant Expression; HEK293 SMN2-luciferase splicing reporter, luminescence, 30-36 h; Potency, µM (titrated, usually from 46.1 µM), usual class: activators; 210,000 tested, 2.8% active; note: nearly all actives have a fitted effect of over 55% in size
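qHTS luciferase splicing reporter: luminescence rises when SMN2 exon 7 is included in transfected HEK293 cells. Compound exposure lasted 30-36 h at 37C, with 4.5 mM final sodium butyrate as control, followed by a ONE-Glo read.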
Rab9 prom act: qHTS Assay for Rab9 Promoter Activators; Huh7 Rab9 promoter-luciferase reporter, luminescence, 24 h; Potency, µM (highest dose often 9.22 µM), most hits filed as activators; 320,000 tested, 2.8% active; AID 485297, 2010; note: nearly all actives have a fitted effect of over 60% in size
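Measured in stably transfected Huh7 cells bearing a Rab9 promoter–luciferase construct: 24 h compound treatment at 37 °C, followed by luminescence detection.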
NPC1 promoter act: qHTS Assay for NPC1 Promoter Activators; Huh7 NPC1 promoter luciferase reporter, 24 h; Potency, µM (highest dose often 9.22 µM), actives largely listed as activators; 320,000 tested, 2.4% active; note: nearly all actives have a fitted effect of over 60% in size
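Luminescence from an NPC1 promoter-driven luciferase reporter in stably transfected Huh7 cells was measured after 24 h compound treatment at 37 °C, followed by 10 min ambient incubation with luciferase detection reagent.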
ELG1 genotoxic: qHTS screen for small molecules that induce genotoxicity in human embryonic kidney (HEK293T) cells expressing luciferase-tagged ELG1. HEK293T ELG1-luciferase reporter, luminescence, 16 h. Potency, µM (highest dose often 46 µM), hits mostly activators. 330,000 tested, 1.3% active; note: nearly all actives have a fitted effect of over 60% in size
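After overnight (16 hr) compound treatment at 37 °C, ELG1-luciferase HEK293T cells were lysed with ONE-Glo; luminescence quantified 30 min later at room temperature.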
FLuc counter: qHTS profiling assay for firefly luciferase inhibitor/activator using purifed enzyme and Km concentrations of substrates (counterscreen for miR-21 project). Luciferin 4-monooxygenase (Photinus pyralis), P08659. Potency, µM (doses to about 57.5 µM), most hits filed as inhibitors. purified FLuc, Km substrates, luminescence inhibition. 360,000 tested, 6.9% active; note: nearly all actives have a fitted effect of over 55% in size
Target sequence (P08659 whole entry, looked up): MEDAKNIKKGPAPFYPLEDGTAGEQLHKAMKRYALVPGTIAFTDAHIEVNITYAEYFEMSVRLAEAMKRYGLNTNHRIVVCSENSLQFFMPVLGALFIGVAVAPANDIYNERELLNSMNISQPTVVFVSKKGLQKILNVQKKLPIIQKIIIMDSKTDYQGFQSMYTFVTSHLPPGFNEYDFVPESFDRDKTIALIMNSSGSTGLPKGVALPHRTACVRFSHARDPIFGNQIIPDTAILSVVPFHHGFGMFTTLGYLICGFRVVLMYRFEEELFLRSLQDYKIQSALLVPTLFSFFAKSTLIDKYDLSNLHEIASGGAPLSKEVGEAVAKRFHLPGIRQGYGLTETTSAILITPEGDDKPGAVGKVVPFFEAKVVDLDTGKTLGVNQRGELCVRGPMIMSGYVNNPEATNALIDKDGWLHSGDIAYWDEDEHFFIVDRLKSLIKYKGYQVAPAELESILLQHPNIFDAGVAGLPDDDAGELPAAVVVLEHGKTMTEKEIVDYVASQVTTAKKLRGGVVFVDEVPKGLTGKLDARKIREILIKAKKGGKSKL
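Purified P. pyralis luciferase (10nM final) with 10uM D-luciferin and 10uM ATP (Km levels) in 50mM Tris acetate pH 7.5, 10mM Mg acetate, 0.01% Tween-20, 0.05% BSA; qHTS 6-point titration, ~60 µM downward; luminescence read.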
KinaseGlo FLuc: Counterscreen for Luciferase (Kinase-Glo TM) Inhibition; Luciferin 4-monooxygenase (Photuris pensylvanica), Q27757; Kinase-Glo luciferase, ATP luminescence, 8 min; Potency, µM (titrated, usually from 38.3 µM), most hits filed as inhibitors; 200,000 tested, 0.28% active; AID 1379, 2008; note: nearly all actives have a fitted effect of over 60% in size
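Luminescence was the read-out, taken after 8-minute incubation at ambient temperature. Luciferase turned over luciferin with 10 uM ATP in imidazole pH 7.2 buffer containing KCl, MgCl2, Tween 20 and BSA.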
Hits are given with their value; i = inactive; ? = inconclusive; nt = no result shown; [ ] = dose if it differs, or a comment. Calls come from the whole dose curve; as a rule, active = well fitted curve in the direction sought with a large enough effect; inconclusive = small, poorly fitted or top-dose-only effect, or another doubt; inactive = no such curve, though single readings can be large; an effect the other way counts as inactive or inconclusive.

SMILES | SMN2 splice up | Rab9 prom act | NPC1 promoter act | ELG1 genotoxic | FLuc counter | KinaseGlo FLuc
Cc1cc(NCCOCCO)n2ncc(-c3ccc(Cl)cc3)c2n1 | 10µM | 0.89µM | 1.3µM | ? | 1.3µM | i
CSc1ccc(CCNC(=O)C(C)n2nc(C)c3sc4ccccc4c3c2=O)cc1 (stereo unspecified) | nt | nt | nt | nt | 13.5µM | nt
CCCCC#Cc1nc(NC)c2ncn([C@@H]3O[C@@H](CO)[C@H](O)[C@H]3O)c2n1 | nt | nt | nt | nt | nt | i
CCOC(=O)c1cnc(NCc2ccccc2)nc1C | i | ? | i | 14.6µM | ? | i
Nc1ncnc2c1ncn2C1OC(COP(=O)(O)O)C(O)C1O (stereo unspecified) | ? | i | i | i | i | 2µM
COc1ccc2c(c1)NC(=O)CC(c1ccccc1)=N2 | i | i | ? | 16.4µM | ? | i
CCCc1cc(COC)c(C#N)c(=O)[nH]1 | i[9.22 µM] | nt | nt | nt | nt | i[7.66 µM]
CCc1nnc(NC(=O)c2csc3c2CCC(C)C3)s1 (stereo unspecified) | ? | 2µM | ? | ? | i | i
COc1ccc(/C=C/c2nnc(NC(=O)COc3ccc(C)cc3)s2)cc1 | 5µM | i | i | i | i | i
Cc1ccc(C)c(COC(=O)c2cccc(S(=O)(=O)N3CCCC3)c2)c1 | nt | i | i | i | i | nt
Cc1nc(C)c(-c2nnc(-c3ccccc3Cl)o2)cc1C(=O)NN | nt | i | i | i | i | nt
CCc1nnc(SCC(=O)N(C)c2ccccc2)c2cc3sccc3n12 | nt | nt | nt | nt | i | nt
Cc1nc(-c2ccc(Cl)cc2)sc1C1(C)CC(c2c(Cl)cccc2Cl)=NO1 (stereo unspecified) | nt | i | i | i | i | nt
Cc1ccc2nc(-c3ccccc3)oc(=O)c2c1 | nt | i | i | i | 3.8µM | nt
CCC(C(=O)Nc1cccc(Cl)c1C)n1nc(C)c2sc3ccccc3c2c1=O (stereo unspecified) | nt | nt | nt | nt | 10.7µM | nt
Cc1ccc2c(c1)C=CC(C#N)N2C(=O)c1ccccc1 (stereo unspecified) | 6.31µM | i | i | i | i | i
O=C(CC(c1cccs1)S(=O)(=O)c1ccccc1)c1ccc(F)cc1 (stereo unspecified) | i | i | i | i | 3.4µM | i
C/C(=N\NC(=O)c1ccc(Cl)cc1)c1cccnc1 | nt | ? | ? | ? | 16.9µM | nt
CCc1ccccc1NC(=O)c1ccoc1C | i | i | i | i | i | i
CCCn1nnc2ccccc2c1=O | i | i | i | i | i | i
COc1ccc2oc(=O)c(C(=O)NCCc3c(C)[nH]c4c(C)cccc34)cc2c1 | i | nt | nt | nt | i | nt
CCOC(=O)c1c(NC(=O)c2nc(S(C)(=O)=O)ncc2Cl)sc(C(C)=O)c1C | i | nt | nt | nt | i | nt
CC(C)c1cc(C(=O)NC2CCCCC2)no1 | 11µM | ? | ? | ? | 17µM | i
Cc1ccc(Cl)cc1N(C)C(=O)c1cc2c(Cl)nc3ccccc3c2s1 | i | nt | nt | nt | ? | nt
CCOC(=O)C1CCCN(S(=O)(=O)c2ccc3[nH]c(=O)ccc3c2)C1 (stereo unspecified) | nt | nt | nt | nt | i | nt
SMILES | SMN2 splice up | Rab9 prom act | NPC1 promoter act | ELG1 genotoxic | FLuc counter | KinaseGlo FLuc
O=C(c1cc(COc2ccc(F)cc2Cl)on1)N1CCCCCC1 | nt | 2µM | 1.8µM | ? | 6.7µM | nt
Cc1ccc(OCCCn2c(=O)sc3ccccc32)cc1 | i | i | i | i | 17µM | i
COC(=O)Nc1nc2ccc(C(=O)c3ccccc3)cc2[nH]1 | i | nt | nt | nt | nt | i
COC(=O)c1sc(-c2ccccc2)cc1NC(=O)Nc1ccc(F)cc1 | i | nt | nt | nt | i | nt
NNC(=O)c1cn2ccccc2n1 | i | i | i | i | i | i
Cc1cccc(Nc2nc(C)cc(C)n2)c1 | nt | i | i | i | i | nt
Cc1nc2nc(-c3ccccc3)cc(=O)n2[nH]1 | ? | i | i | ? | 7.6µM | i
COCCC(=O)N1CCc2ccc(NC(=O)c3ccc(C(F)(F)F)cc3)cc2C1 | nt | i | i | i | 13µM | nt
Cc1cc(N2CCOCC2)n2ncc(-c3ccccc3Cl)c2n1 | nt | 2.5µM | 2.5µM | 9.2µM | 2.7µM | nt
Cc1ccc(-c2csc(-c3cc4c([nH]c3=O)CC(c3ccccc3)CC4=O)n2)cc1 (stereo unspecified) | i | nt | nt | nt | i | nt
Cc1ccc(O)c(C(=O)/C=C/c2ccc3c(c2)OCCO3)c1 | i | ? | i | i | 24µM | i
Cc1ccn2c(Nc3ccc4c(c3)OCO4)c(-c3ccc(Cl)cc3)nc2c1 | i | nt | nt | nt | i | nt
CC(C)(C)c1ccc(OCc2ccc(C(=O)N/N=C/c3ccc([N+](=O)[O-])cc3)o2)cc1 | i | ? | 1.6µM | i | ? | i
O=C(c1ccccc1)N1CCc2cc(CNS(=O)(=O)c3ccccc3Cl)ccc21 | nt | nt | nt | nt | i | nt
CCOc1ccc(OCC)c(NC(=O)c2cc(-c3cccs3)nc3ccccc23)c1 | i | nt | nt | nt | i | nt
Clc1ccc(CSc2nc3ncccc3[nH]2)cc1 | 12.6µM | nt | nt | nt | 6.01µM | nt
COc1cccc(-c2nc(SCC(=O)Nc3ccc4c(c3)OCCO4)c(-c3ccc(C)cc3)[nH]2)c1 | i | nt | nt | nt | i | nt
O=C(NCCO)c1ccc2nc(Cc3cccc(Cl)c3)oc2c1 | nt | i | i | ? | i | nt
CCOc1ccc(CCNC(=O)c2cn(C)c3ccc(S(=O)(=O)N4CCCCCC4)cc3c2=O)cc1OCC | i | nt | nt | nt | i | nt
CC(C)(C)c1ccc(-c2nnc(N)o2)cc1 | nt | 2.82µM | 2.82µM | ? | 6.01µM | nt
Cc1cc(C(=O)N/N=C2\CC(=O)c3ccccc32)c(C)n1-c1ccc(F)cc1 | nt | ? | i | i | 8.5µM | nt
O=C(c1cc(-c2cccs2)on1)N1CCc2ccccc2C1 | i | i | i | i | 19µM | i
O=C(Cc1ccc(Cl)cc1)Nc1nnc2n1CCS2 | nt | nt | nt | nt | i | nt
COc1cc(NS(=O)(=O)c2ccc(NC(=S)NC(=O)/C=C/c3ccc(OC)c(OC)c3)cc2)ncn1 | i | i | i | i | i | i
CNC(=O)/C(C#N)=C\c1cc(C)n(-c2ccc(N3CCOCC3)cc2)c1C | nt | i | i | i | i | i
CC(=O)C(Cc1ccc(Cl)nc1)Cc1ccc(Cl)nc1 | nt | i | i | i | i | i
COc1ccc(/C=C/C(=O)c2ccccc2)c(OC)c1 | ? | 1.8µM | 3.2µM | ? | 2.4µM | i
COc1ccccc1N1CCN(/N=C/c2ccc([N+](=O)[O-])cc2)CC1 | nt | 4µM | ? | i | 15µM | nt
Cn1c(=O)n(C)c2cc(N3CCOCC3)c(NS(=O)(=O)c3ccc(Br)cc3)cc21 | 13µM | nt | nt | nt | i | nt
Cc1cccc(-c2nc(S(=O)(=O)c3ccc(F)cc3)c(N3CCN(c4ccccc4)CC3)o2)c1 | i | nt | nt | nt | i | nt
